# Screening data as filed in PubChem BioAssay.
# This is a sample that favours compounds with a hit; in the whole collection about 10% have one here.
# GLA inh pH 4.5 = qHTS Assay for Inhibitors of Human alpha-Galactosidase at pH 4.5; purified enzyme, 4-MU-alpha-Gal fluorescence, pH 4.5; activity change, negative = inhibition, % at 105 µM; 230,000 tested, under 10 active; AID 1467, 2008
# Target sequence (P06280 whole entry, looked up): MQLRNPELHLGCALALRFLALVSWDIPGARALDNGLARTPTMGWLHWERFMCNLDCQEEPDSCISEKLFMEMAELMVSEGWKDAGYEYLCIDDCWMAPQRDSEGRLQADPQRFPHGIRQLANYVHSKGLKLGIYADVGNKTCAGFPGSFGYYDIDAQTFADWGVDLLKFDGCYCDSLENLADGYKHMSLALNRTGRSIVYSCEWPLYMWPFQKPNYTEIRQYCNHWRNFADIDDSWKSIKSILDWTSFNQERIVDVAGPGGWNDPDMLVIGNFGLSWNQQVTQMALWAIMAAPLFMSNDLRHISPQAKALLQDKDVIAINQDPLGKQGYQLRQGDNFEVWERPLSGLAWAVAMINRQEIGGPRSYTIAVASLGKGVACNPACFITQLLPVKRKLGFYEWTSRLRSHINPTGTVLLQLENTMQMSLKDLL
# HPGD block = qHTS Assay for Inhibitors of HPGD (15-Hydroxyprostaglandin Dehydrogenase) | purified HPGD, NADH fluorescence kinetic, PGE2 substrate | Potency, µM, usual class: inhibitors | hit rate 4.3% among 150,000 | AID 894, 2007; active = well fitted inhibition curve with a large enough effect, not every such curve was filed as active; inconclusive = small, poorly fitted or top-dose-only effect, or another doubt; inactive = no such curve, though single readings can be large or run the other way
# Target sequence (P15428 whole entry, looked up): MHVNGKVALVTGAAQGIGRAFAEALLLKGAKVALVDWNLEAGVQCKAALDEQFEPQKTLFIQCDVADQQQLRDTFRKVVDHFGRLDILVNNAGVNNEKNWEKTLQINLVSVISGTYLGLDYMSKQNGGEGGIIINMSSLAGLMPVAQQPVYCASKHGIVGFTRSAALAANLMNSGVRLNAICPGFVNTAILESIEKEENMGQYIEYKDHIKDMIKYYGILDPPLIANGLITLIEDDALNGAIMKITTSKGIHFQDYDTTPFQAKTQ
#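 NADH formation kinetics: reaction with 30 uM PGE2 and 1 mM NAD+ (final), 20 nM enzyme, Tris-HCl pH 8 with Tween 20, after 15 min compound preincubation at room temperature. Fluorescence change, last versus first of five reads.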
# ALDH1A1 inh = qHTS Assay for Inhibitors of Aldehyde Dehydrogenase 1 (ALDH1A1). hit rate 7.3% among 220,000. Potency, µM (doses to about 75.3 µM), actives largely listed as inhibitors. Purified ALDH1A1, NADH fluorescence, propionaldehyde substrate. Aldehyde dehydrogenase 1A1 (Homo sapiens), P00352; active = well fitted inhibition curve with a large enough effect, not every such curve was filed as active; inconclusive = small, poorly fitted or top-dose-only effect, or another doubt; inactive = no such curve, though single readings can be large or run the other way
# ALOX12 inhib = qHTS Assay for Inhibitors of 12-hLO (12-human lipoxygenase); Polyunsaturated fatty acid lipoxygenase ALOX12 (Homo sapiens), P18054; purified 12-hLO, xylenol orange hydroperoxide absorbance; Potency, µM (highest dose often 57.1 µM), usual class: inhibitors; hit rate 0.12% among 150,000; AID 1452, 2008; note: nearly all actives have a fitted effect of over 55% in size
#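 Hydroperoxide formation by human 12-lipoxygenase from 40 uM arachidonic acid was followed colorimetrically via ferric-xylenol orange complex, using the 573/405 nm absorbance ratio. Enzyme concentration was 150 nM, with 30 min reaction at room temperature.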
# PNC assembly inh = High Content Assay for Compounds that inhibit the Assembly of the Perinucleolar Compartment. hit rate 3.1% among 140,000. activity change (PNC), negative = inhibition, % at 10 µM. PC3M PTB-GFP, PNC prevalence imaging, 16 h; stronger effect = lower value;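 active = readout at or below -70, meaning at least 70% loss of cells showing the perinucleolar compartment, a nuclear body marking cancer cells; inconclusive = readout between -30 and a set limit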
#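 Compounds are pinned in duplicate onto adhered PC3M cells stably expressing GFP-tagged PTB and incubated 16 h at 37 C. Cells are then fixed, nuclei stained with Hoechst, and PNC-positive cells counted.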
# GLA spleen mod = qHTS Assay for Inhibitors and Activators of Human alpha-Galactosidase From Spleen Homogenate | human spleen homogenate, 4MU-alpha-Gal fluorescence, 40 min | Potency, µM (doses to about 80 µM), usual class: inhibitors | hit rate 0.008% among 240,000 | AID 2107, 2009
#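 Inhibition or activation of alpha-galactosidase in human spleen homogenate is scored by 4-MU fluorescence after 40 min at 37C, pH 5.0, with 1 mM substrate. AC50s come from concentration-response fitted to the Hill equation.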
# Hits are given with their value; 0 = inactive; ? = inconclusive; - = no result given; [ ] = another dose, or the depositor's remark. Unless noted, calls come from the whole dose curve; as a rule, active = well fitted curve in the direction sought with a large enough effect; inconclusive = small, poorly fitted or top-dose-only effect, or another doubt; inactive = no such curve, though single readings can be large; an effect the other way counts as inactive or inconclusive.
SMILES,GLA inh pH 4.5,HPGD block,ALDH1A1 inh,ALOX12 inhib,PNC assembly inh,GLA spleen mod
CC(=O)/C=C1/C(=O)Nc2ccccc21,0[21.1 µM],-,3.2µM,-,-,0
O=c1c(C(c2ccc(O)cc2)c2c(O)nc3n(c2=O)CCS3)c(O)nc2n1CCS2,0,13µM,13µM,0,0,0
Cc1cc2oc(=O)cc(-c3ccccc3)c2c(C)c1-c1sccc1C=O,0,40µM,?,0[0.00818 µM],-,0
C/C(=N\NC(=O)CSc1nc2ccccc2s1)c1ccco1,0,0,2.8µM,0,?,0
COc1ccc(NC(=O)Cc2coc3cc(C)c(C(C)C)cc23)cc1S(=O)(=O)N1CCOCC1,0,0,22µM,0,?,0
Cc1cc(C)c(S(=O)(=O)/N=C2/C=C(Sc3ncn[nH]3)C(=O)c3ccccc32)cc1C,0,0.891µM,1.78µM,0,?,0
CCOC(=O)c1c(NC(=O)CSc2nnc(C)s2)sc2c1CCCCC2,0,0,?,0,0,0
N#Cc1cc(-c2ccccc2)cnc1Cl,0,0,3.55µM,0,0,0
CCOC(=O)CSc1nc2ccccc2c(=O)n1CC1COc2ccccc2O1 (centres undefined),0,0,?,0,0,0
Cc1ccc(N=C2NC(=O)S/C2=C\c2ccco2)cc1,0,22.4µM,0,?,0,0
COCCCn1cnnc1SCC(=O)Nc1ccc(S(=O)(=O)N2CCCC2)cc1,0,0,11.2µM,0,0,0
Cc1cc(NC(=O)CCC(=O)N(CC(=O)NC2CCCC2)c2ccccc2)no1,0,0,0,0,0,0
CC1CC(C)CN(CCCCOc2ccc([N+](=O)[O-])cc2)C1 (centres undefined),0,0,0,0,0,0
CCCCn1nnnc1SCC(=O)NNC(=O)c1ccco1,0,-,0,-,-,0
COc1ccc(Oc2cccc(Cl)c2CNC(=O)c2ccccc2C(=O)O)cc1,0,-,0,-,-,0
Fc1ccc(-c2cc(C(F)(F)F)n3ncnc3n2)cc1,0,-,?,-,-,0
CCc1nnc(NC(=O)Nc2ccccc2OC)s1,0,0,0,0,0,0
O=C(CN1CCC(NC(=O)c2ccco2)CC1)Nc1ccccc1[N+](=O)[O-],0,-,22µM,-,-,0
COc1ncc2nc(C)c(=O)n(Cc3ccc(F)cc3)c2n1,-,-,0,-,-,0
Cc1ccc(C(=O)N2CCN=C2SCc2ccc([N+](=O)[O-])cc2)cc1,0,0,?,0,0,0
Cc1cc(OI)c(C(C)C)cc1-c1cc(C(C)C)c(OI)cc1C,0,0,0,0[0.00818 µM],-,0
CC1(C)CC(=O)C2=C(C1)OC(N)=C([N+](=O)[O-])C2c1ccc(F)cc1 (centres undefined),0,-,-,-,-,0
C[C@@H](C(=O)Nc1ccc2ccccc2c1)[C@H]1C[C@]1(C)[C@H](NC(=O)c1cnccn1)c1ccccc1,0,0,11µM,0,-91,0
Fc1ccccc1-n1cn[nH]c1=S,0,-,0,-,-,0
Cc1ccc(CNCC(=O)Nc2ccc(N3CCOCC3)cc2)cc1,0,-,?,-,-,0
SMILES,GLA inh pH 4.5,HPGD block,ALDH1A1 inh,ALOX12 inhib,PNC assembly inh,GLA spleen mod
O=C(CSc1nc2ccccc2s1)CSc1nc2ccccc2s1,0,0,0,0,0,0
O=S(=O)(c1ccc(Cl)s1)N1CCN(c2ncccn2)CC1,0,0,0,0,0,0
O=C1/C(=C/c2c[nH]c3ccccc23)CCC/C1=C\c1c[nH]c2ccccc12,0,0,1.3µM,0,0,0
Cc1cc(C(=S)N2CCOCC2)c(C)n1-c1ccc(Cl)cc1,0,28.2µM,22.4µM,0,0,0
O=C(/C=C/c1ccco1)N1CCN(c2ncccn2)CC1,0,0,14µM,0,0,0
CC(C)c1cc(C(=O)Nc2cc(Cl)ccc2O)no1,0,5.6µM,0,0,0,0
COc1cccc(C(=O)CSc2nc3ccccc3n2CC(=O)N(C(C)C)C(C)C)c1,0,0,0,0,-100.0,0
CCS(=O)(=O)c1nc(S(=O)(=O)c2ccc(Cl)cc2)c(N2CCc3ccccc3C2)s1,0,0,1.4µM,0,?,0
Cc1ccc(C(=O)O)cc1-c1ccc(/C=C2\SC(=O)N(CC(=O)Nc3ccccc3)C2=O)o1,0,-,?,-,-,0
CCCOC(=O)c1c(-c2ccc(C)cc2C)csc1NC(=O)C1C2CCC(O2)C1C(=O)O (centres undefined),0,22µM,?,0,0,0
O=S(=O)(c1cnc(Cl)c(Cl)c1)N1CCN(c2ncccn2)CC1,0,-,0.79µM,-,-,0
COC(=O)CCCC(=O)O,-,0,0[13.5 µM],0[11.4 µM],-,-
CCOCc1[nH]c(=S)[nH]c(=O)c1Cc1ccc(OC(C)C)cc1,0,-,12.6µM,-,-,0
COc1cccc(-c2cc(NCc3cnc(C)cn3)ncn2)c1,-,-,?,-,-,0
Cc1cc(NC(=O)/C=C/C(=O)N(CC(=O)NC2CCCC2)c2cccc3ccccc23)no1,0,-,2µM,-,-,0
CC(C)CN=Cc1c(O)c([N+](=O)[O-])cc2oc3c(c12)CCCC3,0,0,28µM,0,0,0
COc1ccc(C(=O)c2cc([N+](=O)[O-])ccc2N2CCOCC2)cc1,0,0,0,0,-84,0
Cc1cc(C)n2nc(SCc3nnc(SCc4ccccc4Cl)s3)nc2n1,0,28µM,0,0,?,0
NNC(=O)c1sccc1OCc1cccc(C(F)(F)F)c1,0,-,?,-,-,0
CCN1C(=O)/C(=C/C=C2/Sc3ccccc3N2CCO)SC1=S,0,-,?,-,-,0
COc1ccc(Cc2noc(CN3CCN(c4ccc(Cl)cn4)CC3)n2)cc1OC,0,-,0,-,-,0
O=C(COc1ccc(Cl)cc1)N1CCCC1,0,0,0,0,0,0
Cc1noc(NS(=O)(=O)c2ccc(NC(=O)COc3ccc(Cl)cc3Cl)cc2)c1C,0,16µM,0,0,0,0
COC(=O)c1ccc(NC(=S)NC(=O)c2c(Cl)cnn2C)cc1,0,0,0,0,0,0
COc1ccc2[nH]cc(CCNc3cc(-c4c(C)noc4C)ncn3)c2c1,-,-,?,-,-,0
Cc1cc(C(F)F)n2nc(C(=O)Nc3sc4c(c3C#N)CCC(C)C4)nc2n1 (centres undefined),0,0,?,0,0,0
CN(C)c1ccc(C(=O)Nc2cc(C(F)(F)F)ccc2-n2cncn2)cc1,0,0,?,0,-92,0
